Laboratory results from ChEMBL document CHEMBL1961873, “Compounds: GSK PKIS; Assays: Nanosyn kinase panel” (2012).

molecular target: Calcium/calmodulin-dependent protein kinase type 1D (Homo sapiens) (UniProt Q8IU85); settings: at 1 µM
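Note: reported figure is the mean percent inhibition of CAMK1D.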

Sequence of Calcium/calmodulin-dependent protein kinase type 1D (Homo sapiens) (Q8IU85 whole entry, looked up): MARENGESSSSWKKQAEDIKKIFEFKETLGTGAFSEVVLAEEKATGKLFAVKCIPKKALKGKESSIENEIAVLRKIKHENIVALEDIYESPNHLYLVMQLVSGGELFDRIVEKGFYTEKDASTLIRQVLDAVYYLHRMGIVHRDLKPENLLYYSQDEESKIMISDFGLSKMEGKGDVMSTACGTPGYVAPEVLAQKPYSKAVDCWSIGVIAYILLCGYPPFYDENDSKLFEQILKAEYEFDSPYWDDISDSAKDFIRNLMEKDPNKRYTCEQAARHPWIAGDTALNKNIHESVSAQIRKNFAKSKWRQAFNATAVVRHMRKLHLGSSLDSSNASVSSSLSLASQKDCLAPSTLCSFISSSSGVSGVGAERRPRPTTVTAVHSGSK

Row | SMILES | inhibition
1 | COc1cc2ncn(-c3cc(O[C@H](C)c4ccccc4Cl)c(C(N)=O)s3)c2cc1OC | 2.31%
2 | NC(=O)c1ccc(-c2nc(-c3ccccn3)c(-c3ccc4c(c3)OCO4)[nH]2)cc1 | 0.23%
3 | Cn1cc(C=C2C(=O)Nc3cccnc32)c2ccccc21 | 2.41%
4 | CNC(=O)c1cncc(/C=C/c2c(Cl)cccc2Cl)c1 | 2.1%
5 | COc1cc2ncn(-c3cc(OCc4ccccc4C(F)(F)F)c(C(N)=O)s3)c2cc1OC | -1.9%
6 | O=C1Nc2ccc(C(=O)c3ccco3)cc2C1=Cc1cc(Cl)c(O)c(Cl)c1 | 0.48%
7 | COc1ccc(-c2nn3ncccc3c2-c2ccnc(Nc3ccc(Cl)c(C(F)(F)F)c3)n2)cc1 | -1.4%
8 | CS(=O)(=O)Nc1ccc(N/C=C2\C(=O)Nc3ccccc32)cc1 | 0.24%
9 | Fc1cccc(COc2ccc(Nc3ncnc4sc(-c5cccs5)cc34)cc2Cl)c1 | 0.18%
10 | CCN1CCC(CC(=O)Nc2n[nH]c3nc(-c4cccs4)c(Br)cc23)CC1 | 1.72%
11 | O=C1NC(=O)C(c2ccccc2Cl)=C1Nc1cccc(O)c1 | 4.28%
12 | CCn1c(-c2nonc2N)nc2cncc(C(=O)N3CCNCC3)c21 | 2.87%
13 | CN1CCC(C(=O)Nc2n[nH]c3nnc(-c4ccccc4)cc23)CC1 | 1.89%
14 | CS(=O)(=O)CCN(CC#N)Cc1ccc(-c2ccc3ncnc(Nc4ccc(OCc5cccc(F)c5)c(Cl)c4)c3c2)o1 | -1.27%
15 | COc1ccc(-c2coc3ncnc(N)c23)cc1 | 2.41%
16 | Cc1ccc(NC(=O)c2ccnc(N3CCCC3)c2)cc1-c1ccc(C(=O)NCC2CC2)cc1 | 2.39%
